# In PubChem BioAssay AID1645860 (Buhrlage Lab, Dana-Farber Cancer Institute and Novartis …, 2021):
# Hit rate of the full screen: of about 47,000 compounds, about 2,500 (5.3%) were called active. No stated cut-off is given here; in the data, active means inhibition above about 30%; inactive means the rest. Shown is part of a subset that was picked to be rich in actives.
# Target: Ubiquitin carboxyl-terminal hydrolase 30 (Homo sapiens) (UniProt Q70CQ3)
# Assay: blocks human USP30 ubiquitin-rhodamine cleavage (AID 1645860)
# Settings: purified USP30, Ub-rhodamine cleavage fluorescence; at 25 µM; active compounds read high
# Chain of Ubiquitin carboxyl-terminal hydrolase 30 (Homo sapiens) (Q70CQ3 whole entry, looked up): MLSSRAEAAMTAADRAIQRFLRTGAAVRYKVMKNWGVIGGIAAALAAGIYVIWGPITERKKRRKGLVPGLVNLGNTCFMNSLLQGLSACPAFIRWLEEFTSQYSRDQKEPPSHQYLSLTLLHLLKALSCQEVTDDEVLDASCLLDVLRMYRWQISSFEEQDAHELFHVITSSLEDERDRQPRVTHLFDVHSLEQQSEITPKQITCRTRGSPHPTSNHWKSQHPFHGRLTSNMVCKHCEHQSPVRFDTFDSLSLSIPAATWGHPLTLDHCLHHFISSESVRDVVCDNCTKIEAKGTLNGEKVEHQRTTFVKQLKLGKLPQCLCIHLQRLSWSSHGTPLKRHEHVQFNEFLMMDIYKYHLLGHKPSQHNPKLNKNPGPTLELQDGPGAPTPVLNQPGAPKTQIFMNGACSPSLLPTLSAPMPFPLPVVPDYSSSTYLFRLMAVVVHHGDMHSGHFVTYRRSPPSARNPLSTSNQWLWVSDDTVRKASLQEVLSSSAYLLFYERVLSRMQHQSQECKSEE
row,SMILES,inhibition
1,O=C(NCC1CC1)c1nc(-c2ccc3[nH]ccc3c2)no1,0.789% (inactive)
2,CCc1cnc(N2CC[C@@H]3CN(CCC(C)C)S(=O)(=O)[C@@H]3CC2)nc1,27.9% (inactive)
3,O=C(COC(=O)c1ccc(F)cc1)NC1CCCc2ccccc21 (stereo unspecified),-8.55% (inactive)
4,COc1cccc(C(=O)NCc2ccc(-c3nc4cnccc4o3)cc2)c1,30.7% (active)
5,Cc1ccc(F)cc1NC(=O)CN(C)Cc1ccc2c(c1)OCO2,-0.987% (inactive)
6,COc1ccccc1-n1ccnc(NC(=O)c2cccc(F)c2)c1=O,11% (inactive)
7,CC(C)C(=O)Nc1nc2cc(NS(=O)(=O)c3ccccc3)ccc2s1,36.4% (active)
8,COc1ccc(Cc2noc(C3(c4ccc(Cl)cc4)CCOCC3)n2)cc1,-0.175% (inactive)
9,CSc1cccc(NC(=O)CCn2c(=O)c3cccn3c3ccccc32)c1,32.6% (active)
10,CC(C)c1nc2oc3c(N4CCN(CCO)CC4)ncnc3c2c2c1CCC2,18.4% (inactive)
11,O=C(CN(c1ccc(Cl)cc1Cl)S(=O)(=O)c1ccccc1)NCc1ccncc1,2.13% (inactive)
12,CC1(C)Cc2nc(-c3ccccc3)nc(SCC(=O)Nc3cccc4ccccc34)c2CO1,-6.78% (inactive)
13,COCCn1c(=O)[nH]c2cc(C(=O)NCCNc3ccc([N+](=O)[O-])cc3C#N)ccc2c1=O,-7.15% (inactive)
14,CCN1CCN(c2ccc(NC(=O)c3cccc(C)c3)cn2)C1=O,-23.3% (inactive)
15,Cc1ccc(CNC(=O)CCCn2c(=O)c3sccc3n(CC(=O)OCc3ccccc3)c2=O)cc1,70.7% (active)
16,Cc1cc(NC(=O)COC(=O)c2cccc(C)c2O)ccc1Br,6.49% (inactive)
17,CCN1CCC2(CC1)OC(=O)C(C)=C2C(=O)NCc1ccccc1OC,3.07% (inactive)
18,CCC(=O)N1CCc2cc(S(=O)(=O)NC(Cc3ccccc3)C(=O)Nc3ccccc3OC)ccc21 (stereo unspecified),-0.729% (inactive)
19,O=C(Nc1cccc(S(=O)(=O)N2CCCCCC2)c1)c1ccc(N2CCOCC2)c([N+](=O)[O-])c1,47.3% (active)
20,COc1ccc(N(CC(=O)NCc2ccco2)S(=O)(=O)c2ccccc2[N+](=O)[O-])c(OC)c1,3.13% (inactive)
21,COCc1ccc(C(=O)N2CCC3(CC2)CNC(=O)c2ccccc2O3)cc1,14.1% (inactive)
22,Cc1cncc(C(=O)N[C@@H]2CC[C@H]3Oc4ccccc4N[C@H]3[C@@H]2O)c1,6.67% (inactive)
23,CCN(C(=O)COc1cccnc1[N+](=O)[O-])c1ccccc1,-14.2% (inactive)

row,SMILES,inhibition
1,O=C(Nc1ccc(N2CCN(c3ccccc3)C2=O)nc1)c1ccc2c(c1)OCO2,-9.55% (inactive)
2,O=C(CCCOc1ccc(F)cc1F)N1CCC(c2[nH]nc3nccnc23)CC1,-12.7% (inactive)
3,Cc1cc(C)n(-c2ccc(C(=O)NCC(c3ccccc3)c3c[nH]c4ccccc34)cc2)n1 (stereo unspecified),-19.5% (inactive)
4,O=S(=O)(Nc1cccc(O)c1)c1ccc2oc3ccc(S(=O)(=O)Nc4cccc(O)c4)cc3c2c1,42.9% (active)
5,O=C(CN(Cc1ccccc1Cl)S(=O)(=O)c1ccccc1F)NC(c1ccccc1)c1ccccc1,33.4% (active)
6,COc1ccc(CNC(=O)c2[nH]nc3c2CCc2ccccc2-3)cc1,49.8% (active)
7,COc1ccccc1NC(=O)C1=C(C)Nc2ncnn2C1c1ccc(C)o1 (stereo unspecified),-6.73% (inactive)
8,Cc1ccc(-c2cc(C(F)F)n3ncc(C(=O)NCC(C)C)c3n2)cc1,38.7% (active)
9,COCCCNC(=O)[C@H](Cc1ccccc1)NC(=O)N1CCn2c1nc1ccccc12,1.89% (inactive)
10,COc1cccc(NC(=O)C(C#N)C(=O)C2CC2c2cccc(C)c2)c1 (stereo unspecified),31.3% (active)
11,c1ccc(-c2csc3ncnc(NC4CCCc5ccccc54)c23)cc1 (stereo unspecified),-52.1% (inactive)
12,COc1ccc(C(NC(=O)CN(C)Cc2ccc3c(c2)OCO3)c2ccccc2)cc1 (stereo unspecified),42% (active)
13,O=C(Oc1cccc([N+](=O)[O-])c1)C(c1ccccc1)c1ccccc1,25% (inactive)
14,COc1ccc2ncc(S(=O)(=O)c3ccccc3)c(N3CCN(c4cccc(C)c4C)CC3)c2c1,-1.48% (inactive)
15,CC(C)c1ccc(C(=O)N2CCN(c3cnn4cnnc4c3)CC2)cc1,-7.33% (inactive)
16,OCc1ccccc1-c1cnc2sc(NCCc3ccccn3)nn12,16.3% (inactive)
17,O=C(Nc1cnc(N2CCCC2)nc1)c1ccco1,-2.69% (inactive)
18,Cc1nc2cc(C(=O)NCc3ccccn3)ccc2n1-c1cccc(F)c1,0.251% (inactive)
19,CCn1cc(-c2ccnc3cc(C(=O)NC4CCOCC4)nn23)c(C)n1,-12.3% (inactive)
20,COCCn1cnc2c(-c3ccccc3)cn(CC(=O)NCc3ccccc3)c2c1=O,-28.3% (inactive)
21,CC(=O)N1CCCc2ccc(NC(=O)c3cccc([N+](=O)[O-])c3)cc21,16.5% (inactive)
22,Cc1cc(=O)oc2c(C)c(OC(C)C(=O)NCc3ccncc3)ccc12 (stereo unspecified),6.63% (inactive)
23,O=C(Cc1ccccc1)N1CCc2[nH]nc(-c3ccc(F)cc3)c2C1,-4.25% (inactive)

row,SMILES,inhibition
1,Cc1ccc(C(=O)Nc2nccnc2C(=O)NCc2ccc3c(c2)OCO3)cc1,-13.1% (inactive)
2,CC(=O)Nc1onc(C)c1-c1ccc(C)c(S(=O)(=O)Nc2ccccc2)c1,-17.6% (inactive)
3,C/C(=C(\NC(=O)c1ccccc1)C(=O)NCc1ccccc1)c1ccc(C)cc1,-4.27% (inactive)
4,COc1ccc(CC(=O)Nc2ccc3c(c2)CN(C(=O)c2ccco2)CC3)cc1,19.1% (inactive)
5,CN(c1ccccc1)c1nc(=O)n(CC(=O)Nc2ccc3c(c2)OCCO3)c2ccccc12,42.3% (active)
6,Cc1cc2n(n1)CCCN2C(=O)CCC(=O)Nc1ccc(F)cc1F,-24.2% (inactive)
7,Cc1cccc(N2CC(C)Cn3c2nc2c3c(=O)n(CC(=O)OCc3ccccc3)c(=O)n2C)c1 (stereo unspecified),-36.6% (inactive)
8,Cc1c(OCc2ccccc2)noc1C1CCN(CC(N)=O)CC1,6.2% (inactive)
9,Cc1ccc(NC(=O)C(OC(=O)c2ccc(S(=O)(=O)N3CCCC3)cc2)c2ccccc2)cc1 (stereo unspecified),0.818% (inactive)
10,CN1CCc2c(sc3nc(SCCc4ccccc4)n(-c4ccccc4)c(=O)c23)C1,-152% (inactive)
11,COc1ccc(OCC(=O)Nc2noc(-c3ccccc3)n2)cc1,24.4% (inactive)
12,Cc1cccc(NC(=O)c2csc(-c3cn(C)c4ncccc34)n2)c1,-7.75% (inactive)
13,COc1cc(NC(=O)c2noc3c2CCc2sccc2-3)cc(OC)c1,8.21% (inactive)
14,Cc1nnn(C23CC4CC(CC(C(=O)NC5CCCC5)(C4)C2)C3)n1,21.2% (inactive)
15,CCN(CC)c1ccc(C2C3=C(CC(C)(C)CC3=O)Nc3ccccc3N2C(=O)Cc2ccccc2)cc1 (stereo unspecified),-64.2% (inactive)
16,Cc1ccc(Cc2nnc(C(=O)NC(C)c3ccccc3)o2)cc1 (stereo unspecified),-0.465% (inactive)
17,COc1ccc(C2=CC(c3ccc(Cl)cc3)n3ncc(C(=O)Nc4ccccc4)c3N2)cc1 (stereo unspecified),-15.7% (inactive)
18,Cc1ccccc1CNS(=O)(=O)c1c[nH]c2ncccc12,-1.83% (inactive)
19,Cc1cc(F)ccc1NC(=O)c1cc(C2CC2)n2nccc2n1,-33.1% (inactive)
20,CCn1c(SCC(=O)Nc2ccc3c(c2)OCCO3)nnc1C(C)C,9.74% (inactive)
21,Cc1cc(=O)c2c(O)cccc2o1,-221% (inactive)
22,Cc1noc(-c2cccn2Cc2ccc(F)cc2)n1,-50.7% (inactive)
23,O=C1NCCCC12CCN(Cc1cnc3ccccc3n1)CC2,10.3% (inactive)

row,SMILES,inhibition
1,C=C1CCC2[C@](C)(CCC[C@]2(C)C(=O)OC)[C@H]1CCc1ccoc1C[N+](C)(C)Cc1ccccc1 (stereo partly specified),72.7% (active)
2,Cc1cccc(S(=O)(=O)NCCc2cn(C)c3ncccc23)c1,-9.95% (inactive)
3,O=C1CNC(=O)N1CC(O)Cn1c2ccc(Br)cc2c2cc(Br)ccc21 (stereo unspecified),6.98% (inactive)
4,CN(C)C(=O)C1CN(C(=O)c2n[nH]c3c2CCCC3)CC12CCOCC2 (stereo unspecified),-5.3% (inactive)
5,COc1ccc(-c2noc(-c3cccc(OCC(=O)NC(C)C)c3)n2)cc1,-1.09% (inactive)
6,COc1ccc(-c2cc(=O)oc3c(C)c(OCc4ccccc4F)ccc23)cc1,44% (active)
7,Cc1ccccc1CNC(=O)N1CCC2(CC1)NC(=O)[C@H]1CN(c3ncccn3)C[C@H]12,25.7% (inactive)
8,COc1ccc2ncc(S(=O)(=O)c3ccccc3)c(Nc3ccc(F)cc3)c2c1,38.4% (active)
9,O=C(C1CCCCC1)N1CCC(c2nc3c(nnn3Cc3cccc(F)c3)c(=O)[nH]2)CC1,19.3% (inactive)
10,CCOCCCNc1ncnc2c1sc1nc(N3CCOCC3)c3c(c12)CC(C)(C)OC3,-0.00409% (inactive)
11,COCC(=O)N1CCCCCC1C1CCN(c2nn3cc(C)nc3s2)CC1 (stereo unspecified),16.4% (inactive)
12,O=C(NCCc1ccccc1)c1cc2c(s1)CS(=O)(=O)C2,-21.6% (inactive)
13,Cc1ccccc1-c1nc(-c2cn(CC(=O)Nc3ccccc3)cn2)no1,-44.4% (inactive)
14,Cc1cc(F)ccc1NC(=O)Cc1n[nH]c(Cc2ccccc2)n1,-13.4% (inactive)
15,COCCSc1ccc(-c2cccnc2)nn1,1.49% (inactive)
16,COc1ccc(CCNC(=O)[C@@H](NC(=O)[C@@H]2Cc3c([nH]c4ccccc34)C3c4ccccc4C(=O)N32)C(C)C)cc1 (stereo partly specified),-104% (inactive)
17,COc1ccc(NC(=O)C2=C(C)Nc3ncnn3C2c2cccc(OCc3ccc(F)cc3)c2)c(OC)c1 (stereo unspecified),60.3% (active)
18,Cc1cccnc1NC(=O)C1c2ccccc2C(=O)N(C)C1c1cccs1 (stereo unspecified),7.71% (inactive)
19,CCc1ccc(-n2c(=O)c3ccccc3n(CC(=O)NCCC3=CCCCC3)c2=O)cc1,41% (active)
20,O=C(CN1CCN(CC(=O)Nc2ccc3c(c2)OCO3)CC1)Nc1ccc(F)cc1,-29.4% (inactive)
21,Cc1ccc(-n2cc(-c3noc(C(=O)Nc4ccc(F)cc4C)n3)nn2)cc1,36.9% (active)
22,Cc1ccc(S(=O)(=O)NC2=NC(c3ccccc3)c3cc(Cl)ccc3N2)cc1 (stereo unspecified),43.7% (active)
